# Measurements published in PubChem BioAssay AID1851 (National Center for Advancing Translational Sciences (NCATS), 2009).
# “And” between values parts separate entries of the source, which are not always exact repeats. Equal entries are not always repeated. Out of some 16,000 compounds screened, about 5,800 (36%) were called active. Inconclusive results (about 23%) are left out. The list shows a part of the results. Unmarked numbers belong to inactive results. Calls come from the whole dose curve; as a rule, active = well fitted curve in the direction sought with a large enough effect; inconclusive = small, poorly fitted or top-dose-only effect, or effect the other way; inactive = no such curve, though single readings can be large or run the other way.
# Target: Cytochrome P450 2C19 (Homo sapiens) (UniProt P33261)
# Experiment: Cytochrome panel assay with activity outcomes
# Settings: recombinant CYP, pro-luciferin dealkylation, luminescence, p450-cyp2c19; series mostly up to 57.1 µM; activity, negative = inhibition: at the top concentration
# % is set by controls: 0 for no effect and ±100 for the full control effect.
# Chain of Cytochrome P450 2C19 (Homo sapiens) (P33261 whole entry, looked up): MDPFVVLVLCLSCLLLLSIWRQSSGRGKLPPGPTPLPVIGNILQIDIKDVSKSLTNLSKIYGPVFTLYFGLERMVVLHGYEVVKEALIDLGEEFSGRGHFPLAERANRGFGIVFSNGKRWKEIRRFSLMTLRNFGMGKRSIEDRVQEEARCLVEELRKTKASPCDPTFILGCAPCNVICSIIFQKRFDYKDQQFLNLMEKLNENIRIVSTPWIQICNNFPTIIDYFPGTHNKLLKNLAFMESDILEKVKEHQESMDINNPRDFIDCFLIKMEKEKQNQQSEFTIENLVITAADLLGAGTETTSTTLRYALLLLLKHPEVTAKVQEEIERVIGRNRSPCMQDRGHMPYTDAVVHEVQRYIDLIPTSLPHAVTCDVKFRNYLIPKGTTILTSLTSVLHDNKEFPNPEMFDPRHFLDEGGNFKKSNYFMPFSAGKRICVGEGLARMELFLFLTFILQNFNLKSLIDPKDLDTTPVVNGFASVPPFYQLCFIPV
Structure (SMILES),"activity, negative = inhibition",AC50
COc1ccc(C(=O)c2ccccc2)cc1Br,–,8.91 µM (active)
C=CCn1c(SCc2ccc3c(c2)OCO3)nc2scc(-c3ccco3)c2c1=O,–,1.41 µM (active)
O=C(Nc1ccc2ccccc2c1)[C@@H]1C[C@H]1[C@@H](NP(=O)(c1ccccc1)c1ccccc1)c1ccccc1,0.45%,–
COCCn1c(=O)c(CCc2ccccc2)nc2cnc(OC)nc21,–,0.794 µM (active)
CC(C)NC(=O)N1CC2(CCN(C(=O)c3cc(C(F)(F)F)cc(C(F)(F)F)c3)CC2)C1,–,inactive
CCCC/C=C/C(NC(=O)c1ccc(-c2ccccc2)cc1)c1ccccc1 (stereo not given),-0.0339%,–
CCCS(=O)(=O)N1CCCC(C(=O)NCCCOC(C)C)C1 (stereo not given),-15.6%,–
CN1CCN(c2ncc3nc(-c4cccc(C#N)c4)c(=O)n(C)c3n2)CC1,-41.4%,–
Cc1nc(NS(=O)(=O)c2ccc(Br)cc2)c2c3c(sc2n1)CCC3,–,3.55 µM (active)
CCn1c(SCc2cccc(C)c2)nnc1-c1ccc(C)cc1,–,2.24 µM (active)
CC(C)NC[C@H](O)COc1cccc2ccccc12,0.306%,–
O=C(N[C@@H](c1ccccc1)[C@@H]1C[C@H]1C(=O)O)OCc1ccccc1,-33%,–
O=S(=O)(c1ccccc1)N1CCN(c2cc(-c3ccccc3)nc3ncnn23)CC1,–,11.2 µM (active)
O=C(O)[C@@H](c1ccccc1)[C@@H](C(=O)O)c1ccccc1,8.57% [at 11.4 µM],–
C[C@@]12CC(=O)[C@@H]3[C@@H](CCC4=CC(=O)CC[C@]43C)[C@@H]1CC=C2CC(=O)O,30.4% [at 11.4 µM],–
CO/N=C\[C@@H](C)[C@H](OCc1ccccc1)C(C)C,2.64% [at 11.4 µM],–
O=C(Nn1cc(C(=O)N2CCN(c3ccccc3F)CC2)c2ccccc2c1=O)c1cnccn1,5.4%,–
O=C(NC1CCCc2ccccc21)c1ccc(=O)[nH]c1 (stereo not given),-15.8%,–
CO[C@@H](NC(N)=O)C(=O)O,20.6% [at 11.4 µM],–
Fc1ccc(Cn2c(SCc3ccc(F)c(F)c3)nnc2C(F)(F)F)cc1,–,2.24 µM (active)
CN(C)C(=O)c1ccc(-c2nc(NCc3cccs3)c3ccccc3n2)cc1,–,10 µM (active)
Cc1cccc(NC(=O)CC2Nc3cccc4cccc(c34)NC2=O)c1 (stereo not given),–,2.24 µM (active)
NS(=O)(=O)c1cc2c(cc1C(F)(F)F)N[C@H](Cc1ccccc1)NS2(=O)=O,-20.3% [at 25.6 µM],–

Structure (SMILES),"activity, negative = inhibition",AC50
COc1ccc(-n2c(C)nn(C)c2=O)cc1,14.2%,–
CCc1ccc(N(C(=O)c2snc(C(N)=O)c2N)C(C(=O)NCCC(C)C)c2c[nH]c3ccccc23)cc1 (stereo not given),–,2.24 µM (active)
Nc1[nH]n2c(=O)c3c(nc2c1N=Nc1ccccc1)CCCC3,-28.5%,–
CN1CCCCC1=NCCCn1cnc2c1c(=O)n(C)c(=O)n2C,16.6%,–
FC(F)(F)c1ccccc1-c1ccc2ncnc(N3CCOCC3)c2c1,–,0.631 µM (active)
Cn1nc(-c2ccc(N3CCOCC3)c(NS(=O)(=O)c3ccc(Cl)cc3)c2)c2ccccc2c1=O,–,0.708 µM (active)
Cc1cc(C)n(C(=O)CCCCCCCCC(=O)n2nc(C)cc2C)n1,–,3.55 µM (active)
O=C(Nc1cccnc1)C1COc2ccccc2O1 (stereo not given),–,11.2 µM (active)
CCCCCc1nc2c(C#N)c(-c3ccc(Cl)cc3)ccn2n1,–,7.94 µM (active)
CCC/C=C(\CCC)C(NS(=O)(=O)c1ccc(C(F)(F)F)cc1)c1ccc(-c2ccccc2)cc1 (stereo not given),–,7.94 µM (active)
CCC(=O)NC(NC(=O)CC)C(Cl)Cl,3.92%,–
CC1(C)S[C@@H]2[C@H](C(=O)O)N=C(Cc3ccccc3)N2[C@H]1C(=O)O,28.2% [at 11.4 µM],–
CC(C)c1ccccc1-n1c(SCC(=O)N2CCN(c3ccccc3)CC2)nnc1-c1cccnc1,–,11.2 µM (active)
Cc1ccccc1-c1cc(NCc2ccccc2)ncn1,–,3.16 µM (active)
CCCCNC(=O)C1C2C=CC3(CN(Cc4ccccc4Cl)C(=O)C13)O2 (stereo not given),–,20 µM (active)
CCCCNc1nc(-c2ccccc2)c(C(=O)OCC)cc1C#N,–,17.8 µM (active)
Nc1nc(NCCc2ccc(O)cc2)nc2nc(-c3ccco3)nn12,-37.2%,–
Cc1ccc(NC(=O)N/C=C/c2ccc(Cl)cc2)cc1,-10%,–
N#C[C@H]1CN[C@H](N)N[C@@H]1N,14.3% [at 11.4 µM],–
CCNC(=O)COC(=O)c1cc(-c2ccc(OC)cc2)nc2ccccc12,–,11.2 µM (active)
CCNC(=O)C/C(C)=N/NC(=O)C12CC3CC(CC(C3)C1)C2,-11.2%,–
COC(=O)CN(c1ccc(OC)cc1)S(=O)(=O)c1c(C)noc1C,–,5.01 µM (active)
Clc1cccc(N/N=C/c2ccc(N3CCOCC3)cc2)c1,–,10 µM (active)

Structure (SMILES),"activity, negative = inhibition",AC50
C[C@@H](C(=O)NCc1ccccn1)[C@@H]1C[C@@]1(C)[C@@H](NC(=O)OCc1ccccc1)c1ccccc1,–,2.51 µM (active)
Nc1nc(Nc2ccccc2)nc2c1ncn2[C@@H]1O[C@@H](CO)[C@H](O)[C@H]1O,–,0.631 µM (active)
CC(CCc1ccccc1)NS(=O)(=O)c1ccccc1 (stereo not given),–,2.51 µM (active)
O=C(NCCC[N+]1=CC=N[C@H]1c1ccccc1)N1CCCc2nc(-c3ccc(Br)cc3)ccc21,-32% [at 11.4 µM],–
Cc1cc(=Nc2ccc3c(c2)c(N)cc(C)[n+]3C)nc(N)n1C,35.5% [at 11.4 µM],–
CC1(C)Cc2c(C#N)c(SCc3ccccc3)nc(N3CCOCC3)c2CO1,–,8.91 µM (active)
Cc1nn(CC(=O)NCc2ccccc2)c(C)c1[N+](=O)[O-],10.9%,–
CC1=C(C(=O)NCCN2CCN(C)CC2)C2(CCC(C)CC2)OC1=O (stereo not given),-19.5%,–
COCCn1c(=O)c(-c2ccc(Cl)cc2)nc2cnc(N(C)C)nc21,6.88%,–
CO[C@@H]1COC(=O)CC=C[C@@H](C)[C@@H]2C=C[C@H](O)[C@@H](COC(=O)[C@H](C)NC(=O)CC=C[C@H]1C)O2,-12.2% [at 11.4 µM],–
Cc1cc(C)c(S(=O)(=O)NNC(=O)C2CCN(Cc3ccccc3)CC2)c(C)c1,-18.9%,–
O=C(Nc1ccc(Cl)cc1Cl)c1cccc(N2C(=O)C=CC2=O)c1,–,3.98 µM (active)
CC1CCCC(C)N1C(=O)c1cc(-c2ccc(Cl)c(Cl)c2)on1 (stereo not given),–,11.2 µM (active)
CCOC(=O)CSc1nc(-c2ccccc2)nc2ccccc12,–,4.47 µM (active)
COC(=O)C/C=C\[C@@H](C)[C@@H](/C=N\OCC[C@H]1C=C[C@H](OC(C)=O)[C@@H](COC(C)=O)O1)NS(=O)(=O)c1ccc(C)cc1,-2.17% [at 11.4 µM],–
CCCC[C@@H]1C[C@H]1C(NC(=O)c1ccco1)c1ccc(-c2ccccc2)cc1 (stereo not given in full),–,25.1 µM (active)
O=C(CSc1nc2ccccc2c(=O)n1CCCC(=O)N1CCCC1)NCc1ccco1,–,4.47 µM (active)
CCCCC(=O)Nc1ccc(C)c(O)c1,–,15.8 µM (active)
O=C(c1cc(C(F)(F)F)cc(C(F)(F)F)c1)N1CCC2(CCN(Cc3ccccc3)CC2)CC1,3.98%,–
COc1cccc(Nc2ncc3nc(C)c(=O)n(CCC#N)c3n2)c1,-15.9%,–
CCOC(=O)C1(S(=O)(=O)c2ccc(Cl)cc2)CCN(Cc2ccc(Cl)cc2)CC1,–,2.24 µM (active)
CC(NC(=O)Cn1cnc([N+](=O)[O-])n1)c1ccccc1 (stereo not given),–,39.8 µM (active)
NS(=O)(=O)c1ccc(N=Nc2ncccc2O)cc1,-17% [at 11.4 µM],–

Structure (SMILES),"activity, negative = inhibition",AC50
COc1ccc(CNc2cc(-c3ccccc3CN(C)C)ncn2)c(OC)c1,4.98%,–
CC[C@H](C)N(C)C(=O)c1cc2ccccc2c(-c2ccccc2Cl)n1,-37%,–
COC(=O)N1CCC2(CC1)CN(c1ccc(-c3ccccc3)cc1)C2,-11.4%,–
CC(C)OC(=O)C1=C2SCC(=O)N2C(N)=C(C#N)C1,–,2.51 µM (active)
Cn1c(=O)c(-c2cccc(Cl)c2)nc2cncnc21,-41.4%,–
CC(=O)N1CCc2cc(S(=O)(=O)CCC(=O)Nc3c(C)n(C)n(-c4ccccc4)c3=O)ccc21,–,inactive
C#CCN(C)Cc1ccccc1,–,inactive
CC(C)(C)NC(=O)C(=O)N/N=C/c1ccc(Br)cc1,–,14.1 µM (active)
c1ccc2c(c1)ncn2-c1ccc(-c2ccnc(-c3ccncc3)n2)cc1,–,0.2 µM (active)
COC(=O)C/C=C\[C@@H](C)[C@@H](/C=N\O[C@@H](C)c1cn([C@H](CO)Cc2ccccc2)nn1)NS(=O)(=O)c1ccc(C)cc1,14.8% [at 11.4 µM] and -27.5% [at 11.4 µM],–
OCCCNc1ncnc2[nH]ncc12,36.5% [at 11.4 µM],–
Cc1cccc(NC(=S)N(CCc2nc3cc(C)c(C)cc3[nH]2)Cc2cccnc2)c1,–,3.16 µM (active)
CC(C)=NOCc1ccc(-c2cc(-c3ccccc3)no2)cc1,-13.3% [at 11.4 µM],–
CC(C)(N=NC(C)(C)C(=N)N)C(=N)N,41.9% [at 11.4 µM],–
COc1ccccc1CNc1ncnc2ccc(-c3ccc4c(c3)OCO4)cc12,–,3.16 µM (active)
Cc1cccc(C(CC(=O)N2CCCC2)c2ccccc2)c1O (stereo not given),–,1.41 µM (active)
Cc1ccc(-n2c(C)nc3c(cnn3-c3ccc(F)cc3)c2=O)cc1C,–,22.4 µM (active)
COC(=O)[C@@]1(Cc2ccc(F)cc2)[C@@H]2C(=CC(=O)[C@H]2CC(=O)C(=O)N2CCCC2)CN1C(=O)c1ccccc1,–,31.6 µM (active)
CCn1c(SCC(=O)Nc2ccccc2C(=O)OC)nnc1-c1ccc(N)cc1,–,0.178 µM (active)
CN1CCC(n2[nH]c(-c3ccccc3)c(Cc3ccccc3)c2=O)CC1,-29.5% [at 11.4 µM],–
O=C(c1ccc2c(=O)n(CC3CCCO3)c(=S)[nH]c2c1)N1CCN(c2ccccc2)CC1 (stereo not given),–,11.2 µM (active)
